Data on 26 compounds can be found in PubChem BioAssay (NCATS).

Assay [1] concerns the target Calcium and integrin-binding protein 1 (Homo sapiens) (UniProt Q99828). Put plainly: Primary qHTS for Identification of Calcium Integrin Binding Protein 1 (CIB1) Competitor (AID 1508620).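 Further: GST tagged CIB1 binding a fluorescein labelled alphaIIb integrin peptide tracer; top concentration of the series differs between compounds.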 Put shortly:
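CIB1-GST (1 uM final) and compound incubated 15 min at room temperature before adding FITC-alphaIIb peptide tracer (100 nM final). Competition for binding read by fluorescence polarization (ex 480, em 540) after another 15 min at room temperature.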
A general note: In qHTS, concentration-response curves come from the screen itself.

Assay [2] is described as follows: Primary qHTS for small molecule stabilizers of the endoplasmic reticulum resident proteome: Secreted ER Calcium Modulated Protein (SERCaMP) assay (AID 1508630). Further: potency means the concentration at half of the fitted maximal effect. Put shortly: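 GLuc-SERCaMP-expressing SH-SY5Y cells, pretreated 16 h with compound, are challenged with thapsigargin to empty ER calcium stores; after 4 h, coelenterazine is added directly to the medium and luminescence is imaged.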

Assay [3] concerns the target Cytochrome P450 2D6 (Homo sapiens) (UniProt P10635). Briefly: Cytochrome P450 family 2 subfamily D member 6 (CYP2D6) small molecule antagonists: luciferase biochemical (cell-free) qHTS assay (AID 1645840; active means well fitted curve in the direction sought with a large enough effect in the repeat runs; an effect the other way counts as inactive or inconclusive; further: nearly all actives have a fitted effect of over 55% in size; further: potency means the concentration at half of the fitted maximal effect). Put shortly:
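P450-Glo luminescent screen: recombinant CYP2D6 enzyme–proluciferin substrate mix preincubated with compound 10 min at room temperature, then NADPH regeneration added for 1 h at room temperature. Detection reagent added for 20 min; luciferin light read as relative luminescence units.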

Assay [4] deals with Cytochrome P450 2C9 (Homo sapiens) (UniProt P11712). Put plainly: Cytochrome P450 family 2 subfamily C member 9 (CYP2C9) small molecule antagonists: luciferase biochemical (cell-free) qHTS assay (AID 1645842; active means well fitted curve in the direction sought with a large enough effect in the repeat runs; an effect the other way counts as inactive or inconclusive; further: nearly all actives have a fitted effect of over 55% in size; further: potency means the concentration at half of the fitted maximal effect). Put shortly: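 Luminescence, after 20 min with luciferin detection reagent, reflected CYP2C9 turnover during a 1 h NADPH-driven reaction at 37C. Enzyme-substrate mix contained 0.4% bovine serum albumin and was preincubated with compound 10 min at room temperature.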

Assay [5] can be described thus: Primary qHTS for inhibitors of nuclear receptor binding SET domain protein 2 (NSD2) in an isogenic RCH-ACV NSD2 p.E1099K mutant (9B) (AID 1645876). Further: nearly all actives have a fitted effect of over 70% in size. Further: potency means the concentration at half of the fitted maximal effect.
Assay [6] in a line: Primary qHTS for inhibitors of nuclear receptor binding SET domain protein 2 (NSD2) in an RCH-ACV wild type WT cells (2C) (AID 1645877). Further: nearly all actives have a fitted effect of over 70% in size. Further: potency means the concentration at half of the fitted maximal effect.
The target in assay [7] is N-terminal Xaa-Pro-Lys N-methyltransferase 1 (Homo sapiens) (UniProt Q9BV86). Put plainly: Confirmatory qHTS for Inhibitors of N-terminal methyltransferase 1 (NTMT1): MTaseGlo Assay (AID 1645874). Further: potency means the concentration at half of the fitted maximal effect; nearly all actives have a fitted effect of over 65% in size. Put shortly:
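Compounds are incubated with 125 nM NTMT1 and 100 uM SAM for 15 min before the SPKRIA peptide (1 uM) starts a 30 min room-temperature methylation. SAH is measured by coupled luciferase luminescence and curves fitted to a Hill equation.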

Where “and” joins values, the source holds several entries; their conditions need not be identical. Equal values may be shown once. Records with an inconclusive call do not appear. Calls of active or inactive are those of the source. Unless noted, the call rests on the fitted dose curve; in most records, active means well fitted curve in the direction sought with a large enough effect; inconclusive means small, poorly fitted or top-dose-only effect, or another doubt; inactive means no such curve, though single readings can be large; an effect the other way counts as inactive or inconclusive.

Cytochrome P450 2C9 (Homo sapiens), sequence (P11712 whole entry, looked up): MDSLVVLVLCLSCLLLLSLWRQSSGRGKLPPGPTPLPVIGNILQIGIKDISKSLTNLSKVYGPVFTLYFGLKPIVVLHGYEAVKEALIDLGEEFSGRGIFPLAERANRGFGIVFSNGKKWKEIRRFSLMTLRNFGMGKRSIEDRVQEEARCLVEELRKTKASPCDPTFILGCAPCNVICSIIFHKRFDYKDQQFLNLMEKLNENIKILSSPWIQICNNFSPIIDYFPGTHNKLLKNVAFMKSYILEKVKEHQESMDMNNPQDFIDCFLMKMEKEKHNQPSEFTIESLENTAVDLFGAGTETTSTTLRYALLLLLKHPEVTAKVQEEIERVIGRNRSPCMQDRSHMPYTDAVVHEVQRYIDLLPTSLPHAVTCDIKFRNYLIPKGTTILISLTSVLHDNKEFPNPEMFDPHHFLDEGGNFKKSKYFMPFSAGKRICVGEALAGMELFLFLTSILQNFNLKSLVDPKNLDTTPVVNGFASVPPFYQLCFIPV
Calcium and integrin-binding protein 1 (Homo sapiens), sequence (Q99828 whole entry, looked up): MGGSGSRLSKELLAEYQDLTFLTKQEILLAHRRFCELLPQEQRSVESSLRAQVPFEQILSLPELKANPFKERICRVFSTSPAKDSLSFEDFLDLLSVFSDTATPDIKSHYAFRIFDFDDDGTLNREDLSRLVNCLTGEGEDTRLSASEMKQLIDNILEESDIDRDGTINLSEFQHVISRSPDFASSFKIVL
Cytochrome P450 2D6 (Homo sapiens), sequence (P10635 whole entry, looked up): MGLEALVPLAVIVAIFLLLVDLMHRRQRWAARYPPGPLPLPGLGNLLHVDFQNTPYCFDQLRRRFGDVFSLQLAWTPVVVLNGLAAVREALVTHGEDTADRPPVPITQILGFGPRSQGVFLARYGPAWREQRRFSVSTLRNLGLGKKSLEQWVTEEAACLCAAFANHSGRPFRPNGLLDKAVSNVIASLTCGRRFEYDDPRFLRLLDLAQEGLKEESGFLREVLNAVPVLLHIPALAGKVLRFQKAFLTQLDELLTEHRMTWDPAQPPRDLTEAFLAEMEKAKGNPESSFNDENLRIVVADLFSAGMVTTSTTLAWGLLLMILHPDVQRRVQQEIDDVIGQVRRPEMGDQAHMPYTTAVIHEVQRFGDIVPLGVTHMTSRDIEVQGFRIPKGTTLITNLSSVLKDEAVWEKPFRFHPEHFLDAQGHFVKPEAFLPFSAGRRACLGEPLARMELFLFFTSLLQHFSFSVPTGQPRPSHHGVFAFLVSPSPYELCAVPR
N-terminal Xaa-Pro-Lys N-methyltransferase 1 (Homo sapiens), sequence (Q9BV86 whole entry, looked up): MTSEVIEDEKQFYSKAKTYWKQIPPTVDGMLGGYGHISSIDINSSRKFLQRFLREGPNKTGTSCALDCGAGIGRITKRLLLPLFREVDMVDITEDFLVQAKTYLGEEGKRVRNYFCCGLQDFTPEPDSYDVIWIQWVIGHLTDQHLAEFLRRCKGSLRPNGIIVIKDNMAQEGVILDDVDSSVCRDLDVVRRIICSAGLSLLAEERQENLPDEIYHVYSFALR

Consider `CC[C@H](CC#N)OC(=O)N[C@@H](C)c1cccc(NC(=O)Nc2ccc(-c3cnco3)c(OC)c2)c1`, for which the Potency result in assay [1] and in assay [2] was “inactive” throughout. The Potency in assay [3] was 0.338 µM (active); in assay [4], 0.0756 µM (active); in assay [5] it was 129 nM (active) and 166 nM (active); in assay [6], 0.23 µM (active).
In the case of `COc1cc(Nc2nc3ccccc3nc2NS(=O)(=O)c2ccc(NC(=O)c3ccc(C)c(OC)c3)cc2)cc(OC)c1`, the Potency result in assay [1], in assay [3], in assay [5] and in assay [6] was “inactive” in each case. The Potency in assay [2] was 8.41 µM (active); in assay [4], 7.56 µM (active).
`CCc1cc(-c2n[nH]c(C)c2-c2ccc3c(c2)OCCO3)c(O)cc1O`: the Potency result in assay [1] and in assay [2] was “inactive” each time. Besides, the Potency is 4.25 µM (active) in assay [3], 0.756 µM (active) in assay [4], 8.33 µM (active) in assay [5] and 7.42 µM (active) in assay [6].
Consider `CN(C)CCN(C)C(=O)c1ccc(NC(=O)Nc2ccc(-c3nc(N4CCOCC4)c4ccn(CC(F)(F)F)c4n3)cc2)cc1`, for which the Potency entry in assay [1] and in assay [2] was “inactive” each time. Moreover, the Potency in assay [5] was 0.0209 µM (active); in assay [6], 0.0186 µM (active).
On to `CC(C)[C@H](O)C(=O)N[C@@H](C)C(=O)N[C@@H]1C(=O)N(C)CCc2ccccc21`, for which the Potency entry in assay [1], in assay [2], in assay [5] and in assay [6] was “inactive” in each case.
For the compound `Clc1ccc(C2(c3ccc(-c4cn[nH]c4)cc3)CCNCC2)cc1`, the Potency result in assay [1] and in assay [2] was “inactive” each time. Besides, the Potency in assay [3] was 3.38 µM (active); in assay [4] it was 1.2 µM (active); in assay [5], 3.65 µM (active) and 3.72 µM (active); in assay [6], 1.83 µM (active) and 2.35 µM (active).
In the case of `CCn1c(-c2nonc2N)nc2cncc(CNC3CCNCC3)c21`, the Potency result in assay [1], in assay [2] and in assay [4] was “inactive” in each case. The Potency in assay [5] is 12.9 µM (active); in assay [6], 11.5 µM (active).
On to `CNC(=O)c1ccc2c(C(=Nc3cccc(CN(C)C)c3)c3ccccc3)c(O)[nH]c2c1`, for which the Potency result in assay [1], in assay [2] and in assay [4] was “inactive” each time. The Potency in assay [5] is 16.3 µM (active) and 13.2 µM (active); in assay [6], 16.6 µM (active).
Turning to `COC(=O)[C@H](c1ccccc1Cl)N1CCc2sccc2C1`, the Potency entry in assay [1], in assay [2], in assay [5] and in assay [6] was “inactive” each time.
`CN(C)CCOc1cc(-c2cn[nH]c2)ccc1NC(=O)C1COc2ccccc2O1` (stereo not drawn): the Potency entry in assay [1] and in assay [2] was “inactive” throughout. The Potency is 2.68 µM (active) in assay [3], 0.674 µM (active) in assay [4] and 4.59 µM (active) in assay [6].
For `N#CC(c1ccc(Cl)cc1)c1c(Cl)cc(-n2ncc(=O)[nH]c2=O)cc1Cl` (stereo not drawn), the Potency entry in assay [1], in assay [2] and in assay [6] was “inactive” each time. In addition, the Potency in assay [4] is 19 µM (active).
As to `CC(NCCc1ccc(O)cc1)C(O)c1ccc(O)cc1` (stereo not drawn), the Potency entry in assay [1], in assay [2], in assay [5] and in assay [6] was “inactive” in each case.
As to `Cc1ccccc1-n1c(Cn2nc(-c3cccc(O)c3)c3c(N)ncnc32)nc2cccc(C)c2c1=O`, the Potency entry in assay [1], in assay [2] and in assay [3] was “inactive” in each case. The Potency is 2.13 µM (active) in assay [4], 0.186 µM (active) in assay [5] and 0.728 µM (active) in assay [6].
Turning to `O=C(CO)N1CCC(c2[nH]nc(-c3ccc(Cl)cc3)c2-c2ccncn2)CC1`, the Potency entry in assay [1], in assay [2] and in assay [5] was “inactive” in each case. Further, in assay [4], the Potency was 6.74 µM (active).
`CN1N=C(N)c2cn([C@@H]3O[C@H](COP(=O)(O)O)[C@@H](O)[C@@H]3O)c3ncnc1c23`: the Potency result in assay [1] and in assay [2] was “inactive” throughout. In assay [5], the Potency was 2.63 µM (active).
Consider `Nc1nc(Cl)nc2c1ncn2[C@@H]1O[C@H](CO)[C@@H](O)[C@H]1F`, for which the Potency entry in assay [1] and in assay [2] was “inactive” throughout. Besides, the Potency was 0.0231 µM (active) in assay [5] and 0.0206 µM (active) in assay [6].
For the compound `CCCCn1c(=O)n(Cc2ccccc2F)c(=O)c2[nH]c(Cc3ccc(NC(C)=O)cc3)nc21`, the Potency entry in assay [1], in assay [2] and in assay [5] was “inactive” in each case. The Potency in assay [4] is 6.01 µM (active).
On to `Cc1ccc(C2=Nc3ccc(Cl)cc3OC2)cc1`, for which the Potency result in assay [1], in assay [2] and in assay [5] was “inactive” in each case.
Consider `Nc1[nH]nc2nnc(-c3c(-c4ccccc4)nn4ccccc34)cc12`, for which the Potency entry in assay [1] and in assay [2] was “inactive” throughout. The Potency in assay [7] is 11.2 µM (active).
Turning to `CCN(CCO)CCCOc1ccc2c(Nc3cc(CC(=O)Nc4cccc(F)c4)[nH]n3)ncnc2c1`, the Potency entry in assay [1] and in assay [2] was “inactive” each time. Also, the values for the Potency in assay [5] and in assay [6] were 5.9 µM (active) and 0.132 µM (active), respectively.
As to `COc1cc2nccc(Oc3ccc(NC(=O)Nc4cc(C)on4)c(Cl)c3)c2cc1OC`, the Potency entry in assay [1] and in assay [2] was “inactive” in each case. Further, the Potency in assay [4] is 19 µM (active); in assay [5], 649 nM (active) and 3.72 µM (active); in assay [6], 728 nM (active) and 4.17 µM (active).
For `O=C(O)c1nc(=O)[nH]c(=O)[nH]1`, the Potency result in assay [1], in assay [2] and in assay [5] was “inactive” in each case.
For `COc1ccc2nc3cc(Cl)ccc3c(Nc3cc(CN4CCCC4)c(O)c(CN4CCCC4)c3)c2n1`, the Potency entry in assay [1] and in assay [2] was “inactive” in each case. In addition, the Potency in assay [5] and in assay [6] was 2.95 µM (active) each time.
For `NS(=O)(=O)c1ccc(Nc2nc(OCC3CCCCC3)c3[nH]cnc3n2)cc1`, the Potency entry in assay [1] and in assay [2] was “inactive” throughout. Further, the Potency in assay [3] is 19 µM (active); in assay [4], 26.8 µM (active); in assay [5] it was 13.2 µM (active); in assay [6], 13.2 µM (active).
In the case of `CCC(=O)N1CCN(c2ccc(-n3c(=O)ccc4cnc5ccc(-c6cnc7ccccc7c6)cc5c43)cc2C(F)(F)F)CC1`, the Potency result in assay [1] and in assay [2] was “inactive” throughout. Also, the Potency is 10.7 µM (active) in assay [4]; 13.3 nM (active) and 12.9 nM (active) in assay [5]; 13.3 nM (active) and 20.4 nM (active) in assay [6].
As to `O=C(CC12CC3CC(CC(C3)C1)C2)Nc1cccc2nc(NCCNCCO)ccc12`, the Potency entry in assay [1], in assay [2] and in assay [4] was “inactive” each time. Moreover, the Potency in assay [5] and in assay [6] was 20.9 µM (active) throughout.
